Inhibition data for 85 molecules are collected here from PubChem BioAssay AID588689 (Southern Research Specialized Biocontainment Screening …, 2011).

Out of some 340,000 compounds screened, about 1,000 (0.29%) were called active. Cut-off read from the data, not from the text of the source: inconclusive = inhibition above about 29% without an active follow-up result; inactive = below that. Not all results are given here. Entries with a potency or affinity are not part of this list.

For the test, the target named is Genome polyprotein (Dengue virus type 2 (strain 16681-PDK53)) (UniProt P29991). Briefly: Dengue-2 NS5 methyltransferase inhibitors, primary screen, biochemical, confirmation dose response (AID 588689). Particulars: Dengue-2 NS5 methyltransferase capping enzyme assay, at 25 µM, stronger effect = higher value.
The mark [1] stands for this setting: measured here: pilot screen replicate inhibition.

Usually inhibition stands for the change of the read-out against control, counted positive when it falls.

With `CCn1c(CC(=O)Nc2ccccc2)nnc1SCc1nc2ccccc2c(=O)[nH]1`, the inhibition was -0.79% (inactive).

Take `Nc1ncnc2c1ncn2[C@@H]1O[C@H](CNC(=O)[C@H](N)Cc2cscn2)[C@@H](O)[C@H]1O`: the inhibition was -4.56% (inactive).

As to `NC(=O)c1cc([N+](=O)[O-])ccc1NCc1cccc(N)c1`, the inhibition was -0.8% (inactive).

For `COC(=O)Cn1c(=NC(=O)c2ccc(Cl)s2)sc2cc(C)ccc21`, the inhibition was 4.02% (inactive).

`O=C(NC(=S)NCc1ccccc1)c1ccccc1[N+](=O)[O-]`: the inhibition was -9.35% (inactive).

Turning to `O=C(NCCc1ccccc1)C(=O)Nc1ccc2c(c1)OCCO2`, the inhibition is -12.2% (inactive).

Consider `O=C(c1ccc(Cl)c(Cl)c1)N1CCN(c2ccccn2)CC1`, for which the inhibition was -2.38% (inactive).

Take `COCCN(C(=O)CSc1nnc(-c2ccccc2F)n1N)c1c(N)n(Cc2ccccc2)c(=O)[nH]c1=O`: the inhibition was 11.2% (inactive).

As to `CCOc1ccc(OCCCC(=O)NCCOc2ccccc2OC)cc1`, the inhibition was -5.46% (inactive).

Regarding `Cc1cccc(OCC(=O)NC(=S)Nc2ccc(S(=O)(=O)NC3CCCCC3)cc2)c1`, the inhibition is 0% (inactive).

In the case of `CC(C)(C)C(=O)CSc1nc2c(c(-c3cccs3)c1C#N)CCC2`, the inhibition is -8.9% (inactive).

With `CN1CCc2nc(SC(C(=O)O)c3ccccc3)c(C#N)c(-c3cccs3)c2C1` (centres undefined), the inhibition is 23.2% (inactive).

As for `Cc1ccc(CNC(=O)CCS(=O)(=O)c2ccc(Br)cc2)cc1`, the inhibition was -2.71% (inactive).

Consider `Cc1nc2ccccc2c(=O)n1NC(=O)c1ccc(C(C)(C)C)cc1`, for which the inhibition was -7.84% (inactive).

With `O=C(O)CC(NC(=O)C12CC3CC(CC(C3)C1)C2)c1cccc([N+](=O)[O-])c1` (centres undefined), the inhibition was 4.1% (inactive).

In the case of `CCN=C1S/C(=C\c2ccc(-c3cccc(C(=O)O)c3)o2)C(=O)N1CC`, the inhibition was 0.91% (inactive).

Regarding `O=C(O)c1cccc(-c2ccc(/C=C3/SC(=Nc4ccccc4)N(Cc4cccnc4)C3=O)o2)c1`, the inhibition was 3.26% (inactive).

As to `COc1ccc(C(=O)CN2C(=O)NC3(CCCc4ccccc43)C2=O)cc1` (centres undefined), the inhibition was -6.6% (inactive).

Turning to `O=C(O)Cn1c(CC(=O)N2CCCC2)nc2ccccc21`, the inhibition is 2.7% (inactive).

With `N#C/C(=C/c1ccc(-c2ccccc2[N+](=O)[O-])o1)C(N)=O`, the inhibition is -17.5% (inactive).

Consider `CCOC(=O)c1cc(-c2ccc(/C=C3/C(=O)NC(=O)C(C#N)=C3C)o2)ccc1Cl`, for which the inhibition is 44.5% (inactive).

With `N#C/C(=C\c1ccc(-c2ccccc2[N+](=O)[O-])o1)C(N)=O`, the inhibition is -6.96% (inactive).

As for `O=C(O)/C(=C\c1ccc(-c2ccccc2[N+](=O)[O-])o1)c1ccccc1`, the inhibition was 25.4% (inactive).

For `CC1=C(C#N)C(=O)NC(=O)/C1=C\c1ccc(-c2ccc(C)cc2[N+](=O)[O-])o1`, the inhibition is 23.7% (inactive).

In the case of `O=[N+]([O-])c1ccccc1-c1ccc(/C=N/n2cnnc2)o1`, the inhibition is 1.62% (inactive).

Regarding `CCN1C(=O)[C@H]2[C@@H](c3ccc(C)cc3)N3C(=O)N(c4cccc(Cl)c4)C(=O)[C@@]3(Cc3ccccc3)[C@H]2C1=O`, the inhibition was 0% (inactive).

Regarding `NC(=O)CSc1oc(-c2ccc(F)cc2)nc1S(=O)(=O)c1ccccc1`, the inhibition is -9.82% (inactive).

As to `Cc1ccccc1NC(=O)C1CCC(=O)N1` (centres undefined), the inhibition was -6.11% (inactive).

For `O=C(CNC(=O)c1cccc(S(=O)(=O)N2CCc3ccccc32)c1)Nc1ccccc1Br`, the inhibition is 2.25% (inactive).

On to `CSc1ccc(/C=N/Nc2ccc(Cl)c(C(=O)O)c2)cc1`, for which the inhibition was -1.45% (inactive).

As for `O=C(O)c1cc(N/N=C/c2ccncc2)ccc1Cl`, the inhibition is -3.81% (inactive).

Take `COC(=O)C1SCC2C(=O)N(Cc3ccc(F)cc3)CC(=O)N21` (centres undefined): the inhibition is -5.39% (inactive).

For `Cn1c(SCC(=O)Nc2ccc3nc(SCC(=O)N4CCCC4)sc3c2)nnc1-c1ccc(N)cc1`, the inhibition is 9.65% (inactive).

`O=c1c2ccccc2nc(SCc2cc([N+](=O)[O-])cc3c2OCOC3)n1-c1ccccc1`: the inhibition was -2.94% (inactive).

Consider `COc1ccc(OC)c(NC(=O)Nc2cccnc2)c1`, for which the inhibition is 1.62% (inactive).

Regarding `Cc1cc(C)c(NC(=O)CN2C(=O)NC3(CCCCC3)C2=O)c(Cl)c1`, the inhibition was -4.81% (inactive).

Take `CCCn1nc(NS(=O)(=O)c2cccc3nonc23)c2cc3ccccc3nc21`: the inhibition was 0.45% (inactive).

Consider `CCCCn1nc(NS(=O)(=O)c2cccc3nonc23)c2cc3cccc(C)c3nc21`, for which the inhibition is 27.8% (inactive).

For the molecule `COc1ccc(S(=O)(=O)NCC2CCCN(C(=O)CSC)C2)cc1` (centres undefined), the inhibition was -2.61% (inactive). Also, the inhibition under setting [1] was 0.01%.

On to `C=CCN(C(=O)Cc1cccs1)c1nc(-c2ccc(S(C)(=O)=O)cc2)cs1`, for which the inhibition is -10.3% (inactive).

In the case of `Cc1[nH][nH]c(=O)c1C(c1ccc(-c2ccccc2C(=O)O)o1)c1c(C)[nH][nH]c1=O`, the inhibition is 39% (inactive).

For `Cc1[nH][nH]c(=O)c1C(c1ccc(-c2cccc(C(=O)O)c2)o1)c1c(C)[nH][nH]c1=O`, the inhibition is 21.1% (inactive).

For `Cc1cc(S(=O)(=O)N2CCCOC2CNC(=O)C(=O)NCCc2ccco2)ccc1F` (centres undefined), the inhibition is 0.64% (inactive).

In the case of `COc1ccccc1OCCNC(=O)C(CCSC)NS(=O)(=O)c1ccccc1F` (centres undefined), the inhibition is -7.2% (inactive).

For the molecule `CC(Oc1ccccc1)C(=O)NNS(=O)(=O)c1ccc([N+](=O)[O-])cc1` (centres undefined), the inhibition was -1.92% (inactive).

`COc1ccc(-n2c(SCC(=O)Nc3cc(C)on3)nc3ccc(O)cc3c2=O)cc1OC`: the inhibition is -6.42% (inactive).

Turning to `O=C1NC(=S)N/C1=C/c1cccc([N+](=O)[O-])c1`, the inhibition is 1.48% (inactive).

Turning to `O=[N+]([O-])c1cccc(/C=N/N=C\c2ccccc2)c1`, the inhibition was -0.78% (inactive).

On to `NS(=O)(=O)c1ccc(NCc2c(F)cccc2Cl)cc1`, for which the inhibition is 4.17% (inactive).

Consider `O=C(O)c1cc(NCc2c(F)cccc2Cl)ccc1N1CCOCC1`, for which the inhibition was -2.05% (inactive).

Turning to `CN1CCC(=NNC(=O)c2ccco2)CC1`, the inhibition was 17.7% (inactive).

Regarding `Cc1ccccc1C(=O)NC(=S)Nc1ccc2[nH]c(=O)[nH]c2c1`, the inhibition is -1.8% (inactive).

For the molecule `C[C@H](CO)N1C[C@H](C)[C@@H](CN(C)S(=O)(=O)c2ccc(F)cc2)Oc2ccc(NS(=O)(=O)c3ccccc3)cc2C1=O`, the inhibition was 0.4% (inactive).

With `Cc1c(N=C2C(=O)Nc3ccccc32)c(=O)n(-c2ccccc2)n1C`, the inhibition is 2.78% (inactive).

As to `CCC(C)C1=CC(=Nc2c(C)n(C)n(-c3ccccc3)c2=O)C=C(C(C)CC)C1=O` (centres undefined), the inhibition was 4.41% (inactive).

With `CC1=CC(=Nc2c(C)n(C)n(-c3ccccc3)c2=O)C=C(C)C1=O`, the inhibition is 2.89% (inactive).

Turning to `Cc1c(N=c2scc(-c3ccccc3)n2C)c(=O)n(-c2ccccc2)n1C`, the inhibition is -7.91% (inactive).

On to `CCC1CCCCN1C(=O)COc1ccc(S(=O)(=O)N2CCOCC2)cc1Cl` (centres undefined), for which the inhibition was -7.51% (inactive).

On to `CCOC(=O)c1c(-c2ccccc2)oc2ccc(OCC(=O)O)cc12`, for which the inhibition is -1.55% (inactive).

In the case of `CC1CCCCC1NC(=O)c1nnc(Cc2ccc(Cl)cc2)o1` (centres undefined), the inhibition is -2.17% (inactive).

Regarding `Cc1cc(-n2c(C)cc(C(=O)CSc3nncn3C(C)C)c2C)no1`, the inhibition is -1.44% (inactive).

On to `COC(=O)c1ccc([C@H](NC(=O)c2ccco2)[C@]2(C)C[C@H]2C2CCCCC2)cc1`, for which the inhibition is -7.21% (inactive).

Take `COc1ccc(C(=O)c2ccc(N3CCN(C(=O)c4ccc(F)cc4)CC3)c(F)c2)cc1Br`: the inhibition is 4.82% (inactive).

As to `O=C1Oc2ccccc2C(=O)/C1=C\N1CCN(c2ccccc2)CC1`, the inhibition is -8.28% (inactive).

With `Cc1ccccc1/C=C1\Oc2ccccc2C1=O`, the inhibition is 1.3% (inactive).

With `Cc1cc(C(=O)NNC(=O)c2c(-c3c(Cl)cccc3Cl)noc2C)no1`, the inhibition is 0% (inactive).

As to `CCc1ccc(OCC(O)CN2CCN(c3ccc(OC)cc3)CC2)cc1` (centres undefined), the inhibition was -3.27% (inactive).

With `O=C(c1ccccc1)c1ccc(Oc2ccc(C(=O)O)c(C(=O)O)c2)cc1`, the inhibition was 2.64% (inactive). For the same molecule, the inhibition under setting [1] is -1.5%.

Regarding `CC(C)(C)C(=O)Nc1ccc(C(=O)Nc2cccc(Oc3ccc(C(=O)O)c(C(=O)O)c3)c2)cc1`, the inhibition is 9.79% (inactive). Further, the inhibition under setting [1] was -1.52%.

For the molecule `COc1cc(-c2nc3ccccn3c2/N=C/c2ccc(F)cc2)ccc1O`, the inhibition is -1.47% (inactive).

Take `O=C(c1ccc2c3c(cccc13)CC2)C1CCCN(Cc2cccnc2)C1` (centres undefined): the inhibition is -8.53% (inactive).

In the case of `O=C(c1ccc2c3c(cccc13)CC2)C1CCCN(Cc2ccncc2)C1` (centres undefined), the inhibition is -3.47% (inactive).

Turning to `O=C(NCCO)C(=O)NCC(c1cccs1)S(=O)(=O)c1ccc(F)cc1` (centres undefined), the inhibition was 0% (inactive).

Take `CC(C)C[C@@H](CNC(=O)OC(C)(C)C)NC(=O)c1nc[nH]c1C(=O)N[C@@H](CC(C)C)C(=O)CNC[C@H](CC(C)C)NC(=O)c1nc[nH]c1C(=O)N[C@@H](Cc1c[nH]c2ccccc12)C(=O)OC(C)(C)C`: the inhibition is -7.03% (inactive).

For `CC1(C)CC(=O)C=C(C(=O)N2CCCC(C(=O)c3cc(F)ccc3F)C2)O1` (centres undefined), the inhibition was -6.28% (inactive).

Take `CCN(C1CCCCC1)S(=O)(=O)CCNC(=O)c1ccc2c(c1)OCO2`: the inhibition was -2.2% (inactive).

Turning to `c1ccc2c(-n3cccn3)cccc2c1`, the inhibition was -11.8% (inactive).

With `Cc1ccn(-c2cc(O)c(-n3ccc(C)n3)cc2O)n1`, the inhibition is -6.11% (inactive).

Turning to `CCOc1ccccc1C(=O)OCC(=O)Nc1ccc(OC(F)F)cc1`, the inhibition was 0.68% (inactive). Moreover, the inhibition under setting [1] was -8.52%.

Take `COc1ccccc1/C=C1\SC(=S)N(N2C(=O)CCCC2=O)C1=O`: the inhibition was 0% (inactive).

As to `COc1ccc(/C=C2\SC(=S)N(NS(=O)(=O)c3ccc(C)cc3)C2=O)c(OC)c1`, the inhibition was 16.5% (inactive).

As to `COc1ccccc1/C=C1\SC(=S)N(Nc2nc(C)cc(C)n2)C1=O`, the inhibition was 7.21% (inactive).

Regarding `COc1ccc(OC)c(/C=C2\SC(=S)N(NS(=O)(=O)c3ccccc3)C2=O)c1`, the inhibition was 43.4% (inactive).

As for `Cc1cc2cc(C#N)c(SCC(=O)Nc3nonc3C)nc2cc1C`, the inhibition was 3.66% (inactive).

`O=C(CSc1nnc2ccccn12)NC(=O)c1cccc([N+](=O)[O-])c1`: the inhibition was -2.72% (inactive).
